# Assay outcomes as filed in PubChem BioAssay.
# USP30 block – inhibitors of human USP30 deubiquitinase | Ubiquitin carboxyl-terminal hydrolase 30 (Homo sapiens), Q70CQ3 | purified USP30, Ub-rhodamine cleavage fluorescence | inhibition, % at 25 µM | hit rate 5.3% among 47,000 | AID 1645860, 2021
# USP17 block – inhibitors of human USP17 deubiquitinase; purified USP17, Ub-rhodamine cleavage fluorescence, 3 h; inhibition, % at 50 µM; hit rate 6.5% among 47,000; AID 1645855, 2021
# Target sequence (A8MUK1 whole entry, looked up): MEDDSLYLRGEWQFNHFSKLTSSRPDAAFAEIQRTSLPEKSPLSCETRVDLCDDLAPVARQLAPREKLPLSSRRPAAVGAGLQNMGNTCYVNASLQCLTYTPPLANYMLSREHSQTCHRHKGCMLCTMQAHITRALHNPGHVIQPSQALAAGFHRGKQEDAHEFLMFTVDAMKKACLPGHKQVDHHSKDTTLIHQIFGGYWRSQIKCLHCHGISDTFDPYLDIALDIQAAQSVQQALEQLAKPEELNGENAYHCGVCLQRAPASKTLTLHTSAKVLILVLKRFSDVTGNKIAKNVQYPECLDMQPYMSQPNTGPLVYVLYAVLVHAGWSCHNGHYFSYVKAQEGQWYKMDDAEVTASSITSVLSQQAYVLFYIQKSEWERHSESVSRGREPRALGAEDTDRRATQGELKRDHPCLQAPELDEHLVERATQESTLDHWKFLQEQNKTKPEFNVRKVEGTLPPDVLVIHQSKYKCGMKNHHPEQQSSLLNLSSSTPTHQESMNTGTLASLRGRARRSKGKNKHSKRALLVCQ
# USP28 block – inhibitors of human USP28 deubiquitinase; purified USP28, Ub-rhodamine cleavage fluorescence, 30 min; inhibition, % at 25 µM; Ubiquitin carboxyl-terminal hydrolase 28 (Homo sapiens), Q96RU2; AID 1645857, 2021; hit rate 3% among 47,000
# * = called active by the depositor; i = inactive; / = not tested or not shown. Only some compounds are listed: those with a hit (about 11% of all), similar ones and a draw of the others. Rule as the data show it: active = inhibition above about 30%; inactive = the rest.
SMILES,USP30 block,USP17 block,USP28 block
N#Cc1cccc(NC(=O)c2ccc3c(c2)nnn3CCN2CCOCC2)c1,6,2,9
O=C(COc1ccc(N2CC(C(=O)NCc3ccccc3)CC2=O)cc1)Nc1ccc(F)cc1 (configuration not stated),58*,60*,23
CC(OC(=O)c1ccc2ncsc2c1)C(=O)Nc1ccc2c(c1)OCO2 (configuration not stated),4,0,-4
Cn1c(O)c(C2=Nc3ccccc3SC(c3ccc(O)cc3)C2)c(=O)n(C)c1=O (configuration not stated),-27,-6,-10
CO[C@H]1/C=C/OC2(C)Oc3c(C)c(O)c4c(c3C2=O)C2(C=C(NC(=O)/C(C)=C\C=C\[C@H](C)[C@H](O)[C@@H](C)[C@@H](O)[C@@H](C)[C@H](OC(C)=O)C1C)C4=O)OCC(=O)O2 (some centres not stated),-49,60*,23
O=C(Cn1cnc2c(oc3ccccc32)c1=O)NCc1ccccc1Cl,0,87*,1
O=C(c1cnc2ccccc2n1)N1CCC(S(=O)(=O)c2ccc(-c3ccco3)cc2)CC1,-13,44*,5
O=C(/C=C/c1ccccc1)Nc1c2c(nc3c1CCC3)CCCC2,40*,21,11
CC(=O)N[C@@H]1C[C@@H](Oc2cccnc2)[C@H](O)[C@H]1N1CCCCC1,-9,-3,-2
Cc1sc2ncn(CC(=O)Nc3ccccc3)c(=O)c2c1C,-133,39*,23
NC(=O)c1cc(-c2csc(NNc3ccccc3)n2)ccc1O,-61,47*,3
C=C(NC(=O)c1csc(-c2nc3c(cc2O)-c2nc(cs2)C(=O)NC(C(C)O)C(=O)N/C(=C\C)c2nc(cs2)C(=O)NC2CC(O)C(=O)OCc4cccc5[nH]c(c(C)c45)C(=O)SCC(NC(=O)c4csc2n4)c2nc-3cs2)n1)C(N)=O (configuration not stated),-29,19,0
COc1ccc(C2CC(c3ccc(C)cc3)N(C(=O)c3ccccc3OC)c3ncnn32)cc1 (configuration not stated),i,-151,-241
O=C(NCc1cccc(Cl)c1)c1noc2c1CCc1sccc1-2,24,21,15
O=C(Cn1c(-c2ccccc2)cc2ccccc21)NCc1cccnc1,-44,-37,-31
CCCS(=O)(=O)NCc1ccc2[nH]c(C)cc2c1,/,29,/
c1ccc2ncc(CN3CCC[C@H]3c3nc(-c4ccc(-n5ccnc5)nc4)no3)cc2c1,-19,41*,-11
COc1ccc(-c2cn(-c3ccccc3)nc2C(=O)NCc2ccncc2)cc1OC,-8,-6,-9
COc1ccccc1C(=O)N1CCC(S(=O)(=O)c2ccc(-c3ccco3)cc2)CC1,27,56*,26
O=C(Nc1ccc(F)cc1)N1CCN(Cc2nnnn2-c2cccc(F)c2)CC1,-11,-9,-4
CCn1ncc2ccc(C(=O)NC3CC3)cc21,-14,-3,-12
Cc1ccc(Cl)cc1NC(=O)CSc1nc2cn(C)nc2c(=O)n1CC1CC1,54*,68*,28
Cc1ccc(-c2nc3ncccc3o2)cc1NC(=O)COc1ccc([N+](=O)[O-])cc1,-23,40*,-33
O=C(OC(c1ccccc1)c1nc2ccccc2n1Cc1ccccc1F)c1cccc2ccccc12 (configuration not stated),17,0,11
Cc1ccc(C(O)Cn2cc(C(=O)Nc3cccc(C)c3)nn2)cc1 (configuration not stated),/,80*,/
SMILES,USP30 block,USP17 block,USP28 block
COc1ccc2[nH]cc(S(=O)(=O)c3ccc(C#N)cc3)c(=O)c2c1,19,31*,14
Cc1ccnn1CCC(=O)N1C[C@@H](c2cc(F)cc(F)c2)[C@@]2(CCCCC(=O)N2)C1,-12,0,-8
CCc1cc(=O)n(CC(=O)Nc2ccc(OC)c(F)c2)c(N2CCOCC2)n1,22,14,14
COc1cc(C2CC(=O)c3cnc(NC(=O)c4ccccc4Cl)nc3C2)cc(OC)c1OC (configuration not stated),30,7,13
CCN(C(=O)Cc1c(C)nc(-c2ncccn2)[nH]c1=O)c1ccccc1,0,-47,0
Cc1ccc(NC(=O)CSc2nc3ncccc3[nH]2)c(C)c1,-37,-12,-6
CSc1ccccc1C(=O)Nc1sc2c(c1C(N)=O)CCCCC2,-2,38*,29
O=S(=O)(c1ccccc1)N1CCN(c2cc(-c3cccnc3)[nH]n2)CC1,22,28,14
OCCCNc1ncnc2c1c(-c1ccccc1)c(-c1ccccc1)n2Cc1ccco1,0,0,-12
Cc1cc(-c2ccc(S(=O)(=O)Nc3ccccc3C)s2)n[nH]1,-19,-8,-8
O=C(/C=C/c1ccccc1)Nc1nc(-c2ccccc2)c(-c2ccccc2)s1,22,11,16
COc1cc(C(=O)NCC(c2ccco2)N2CCCC2)cc(OC)c1OC (configuration not stated),-10,-20,-3
O=C(Nc1ccc(N2CCN(Cc3ccccc3)CC2)cc1)c1cc2ccccc2o1,6,7,1
O=C(Nc1cccnc1)NC1CCCCC1,-16,-13,0
COc1ccc(C2CC(=O)Nc3c2ccc2ccccc32)c(OC)c1 (configuration not stated),11,15,9
O=C1OC[C@@H]2CCN(Cc3nccs3)C[C@H]2N1Cc1ccccc1,/,-8,/
Cc1cc(C)nc(NC(=O)c2ccn(COc3ccc(F)cc3)n2)c1,32*,4,4
CC(C)NC(=O)N1CC(=O)N2CC[C@@H](CC(=O)N3CCOCC3)[C@@H](CCCOc3ccccc3C1)C2,100*,75*,72*
Cc1cccc(Cc2nc(CC(=O)NC3CCCCCC3)n[nH]2)c1,25,11,14
CCOC(=O)C1=C(c2ccccc2)Nc2nc3ccccc3n2C1c1ccncc1 (configuration not stated),-13,-11,-14
O=C(NCC1CCCO1)c1cc2c(cn1)[nH]c1ccccc12 (configuration not stated),-59,-38,34*
CN(Cc1ccccc1)C(=O)c1cc(-c2ccccc2F)no1,0,-8,23
COCCn1c(C)c(C)c(S(=O)(=O)c2ccccc2)c1NC(=O)c1ccccc1C,-7,-10,-5
O=C(Nc1nc2ccccc2s1)C1CC(=O)N(c2ccccc2)C1 (configuration not stated),-17,-13,0
COc1ccc(NC(=O)c2ccc(-c3nc4ccccc4s3)o2)cc1S(=O)(=O)N1CCOCC1,-125,-91,-26
CN1CC(c2nc3ccccc3n2CCCOc2ccc(Cl)cc2)CC1=O (configuration not stated),-7,1,0
Cc1ccc(C(=O)Nc2cc3c4c(c2)CC(=O)N4CCC3)cc1C,-5,10,72*
Cc1cc(Cl)ccc1NC(=O)CCc1nc(-c2cccnc2)no1,-19,-7,-7
COC1CN(C(=O)COC(C)=O)CCC(=O)N(C)c2ccccc21 (configuration not stated),6,0,4
O=C1[C@@H]2Cc3ccccc3CN2C(=O)N1c1cccc2ccccc12,33*,9,13
